From PubChem BioAssay AID624330 (Southern Research Specialized Biocontainment Screening …, 2012)
Out of some 340,000 compounds screened, about 2,100 (0.62%) were called active.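 Rule for the calls: active = first-screen hits whose inhibition reached a set limit at any dose in the follow-up dose series; inconclusive = inhibition above the set first-screen limit but never retested; inactive = the rest.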 A selection follows. Entries with a potency or affinity are not part of this list.

Target: Rac GTPase-activating protein 1 (Homo sapiens) (UniProt Q9H0H5)
Sequence (Q9H0H5 whole entry, looked up): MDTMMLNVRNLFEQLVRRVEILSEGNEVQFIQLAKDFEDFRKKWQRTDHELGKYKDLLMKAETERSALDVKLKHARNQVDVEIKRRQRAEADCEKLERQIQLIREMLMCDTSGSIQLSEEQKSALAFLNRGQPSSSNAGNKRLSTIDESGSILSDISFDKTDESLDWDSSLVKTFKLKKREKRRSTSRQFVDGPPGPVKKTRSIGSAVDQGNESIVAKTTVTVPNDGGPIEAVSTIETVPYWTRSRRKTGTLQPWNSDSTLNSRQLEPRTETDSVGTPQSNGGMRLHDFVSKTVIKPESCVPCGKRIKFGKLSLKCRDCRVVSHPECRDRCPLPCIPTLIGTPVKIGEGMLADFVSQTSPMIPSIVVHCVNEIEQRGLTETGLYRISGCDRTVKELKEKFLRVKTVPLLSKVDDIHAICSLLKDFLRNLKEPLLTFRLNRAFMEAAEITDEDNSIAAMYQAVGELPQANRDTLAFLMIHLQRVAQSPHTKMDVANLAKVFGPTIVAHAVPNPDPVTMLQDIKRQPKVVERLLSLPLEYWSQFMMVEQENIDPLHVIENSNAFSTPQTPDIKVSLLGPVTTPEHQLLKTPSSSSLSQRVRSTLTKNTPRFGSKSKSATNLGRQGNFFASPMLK
Experiment: blockers of MgcRacGAP-driven Rac1 GTP hydrolysis – biochemical, ADP Hunter fluorescence, primary and confirmatory, confirmation (AID 624330);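 note: fluorescence reports GDP produced by GAP-driven GTP hydrolysis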
Details: MgcRacGAP-stimulated Rac1 GTP hydrolysis, at 30 µM, stronger effect = higher value, GST-tagged Rac1 F28L mutant substrate

inhibition, inactive:
COc1ccc(Cn2nnnc2C(c2ccccn2)N2CCN(c3cc(Cl)ccc3C)CC2)cc1 (centres undefined) 3.5%, CCOC(=O)c1[nH]c2ccccc2c1NC(=O)C(C)(C)C 5.02%, CCOC(=O)c1[nH]c(C)c(C(=O)Nc2ccccc2C)c1C 6.7%, CCCC(=O)Nc1c(C(=O)OCC)[nH]c2ccccc12 4.51%, Cc1cccc(NC(=O)COC(=O)c2n[nH]c3ccccc23)c1C 4.6%, CCCCNC(=O)Nc1c(C(=O)OCC)[nH]c2ccccc12 5.71%, CCOC(=O)c1[nH]c2ccccc2c1N=CN(CC)CC 14.9%, CCOC(=O)c1[nH]c2ccccc2c1N=CN(C)C 27.9%, CCOC(=O)c1[nH]c2ccccc2c1NC(=O)COC 4.84%, O=C(CCCn1c(=O)c2sccc2n(CC(=O)OCc2ccccc2)c1=O)NCc1ccco1 6.92%, O=C(NCc1nnc2c(C(F)(F)F)cc(Cl)cn12)c1cccnc1 9.23%, CC(OC(=O)Cc1ccsc1)C(=O)Nc1ccc(C(N)=O)cc1 (centres undefined) 2.18%, O=C(NC(=S)N(Cc1ccccc1)c1ccccn1)C1CCCCC1 7.13%, COc1ccccc1NC(=O)NCc1ccccc1F 5.13%, O=C(c1ccccc1)N1CCCC(C(=O)N2CCCCCC2)C1 (centres undefined) -4.85%, CCCn1ccc2c(OCC(=O)Nc3ccc(NC(C)=O)cc3)cccc2c1=O -3.32%, O=C(c1cc(Cl)ccc1OCc1ccccc1)N1CCOCC1 6.74%, CC(Oc1ccccc1)C(=O)NNC(=O)c1ccccn1 (centres undefined) 3.78%, COc1ccc([C@H]2CC(=O)C=C(c3ccccc3-c3ccccc3)C2)cc1 0.94%, CCCC/C(O)=C1\C(=O)CC(C)(C)CC1=Nc1ccc(OC)cc1 3.47%, O=C(Nc1ccc(F)cc1)Nc1nnc(Cc2ccccc2)s1 2.79%, COc1ccc(/C=N/NC(=O)CNc2n[nH]c(=O)[nH]c2=O)cc1OC 10.5%, COc1cc(/C=N/NC(=O)CSc2cc(C)c(Br)cc2C)ccc1O 15.9%, COc1cc(/C=N/NC(=O)CCc2c(C)n[nH]c2C)ccc1O 3.71%, COc1ccc(/C=N/NC(=O)CCc2n[nH]c(=O)[nH]c2=O)cc1OC 4.75%, COc1cc(/C=N/NC(=O)C(C)Nc2n[nH]c(=O)[nH]c2=O)cc(OC)c1O (centres undefined) 11.1%, COc1ccc(C=NNC(=O)CCCC(=O)NN=Cc2ccc(OC)c(OC)c2)cc1OC 2.12%, COc1cc(/C=N/NC(=O)c2cc(-c3ccccc3)nc3ccccc23)ccc1O 21.3%, CCOc1cc(/C=N/NC(=O)COc2nc(C)cc(COC)c2C#N)ccc1O 16.6%
